Most compounds without a hit are left out; they make up all but 0.5% or so of the library.
E coli growth-1 – E. coli growth inhibition; OD600 absorbance (no concentration beside the values); hit rate 0.21% among 330,000; AID 1053175; Escherichia coli growth, OD600, 23 h; active compounds read low;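 active = OD600 absorbance below the run mean of sample wells minus 3.6 SD, in any replicate, cut at about 0.56 in these data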
E coli growth-2 – bacterial growth inhibition, counter-screen for AddAB inhibitors | E. coli V3065 growth, OD600 absorbance, 18 h | inhibition, % at 11.9 µM | hit rate 0.27% among 330,000 | AID 449728;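 active = inhibition above the campaign's mean inhibition across all tested compounds plus 3 SD, cut at about 9.9% in these data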;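 note: uninfected addAB+ strain grown without phage in ampicillin broth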
phage Ecoli inh – E. coli growth loss with phage present; growth absorbance; inhibition, % at 11.9 µM; hit rate 0.26% among 360,000; AID 651602; in the data active = inhibition above about 11%
AddAB inh – less growth of phage-infected E. coli with AddAB | E. coli expressing H. pylori AddAB, absorbance growth | inhibition, % at 11.9 µM | hit rate 0.29% among 330,000 | AID 435030; in the data active = inhibition above about 12%
Tat transport – inhibitors of E. coli Tat protein transport | inhibition, % at 10 µM | hit rate 0.036% among 340,000 | AID 488895 | E. coli MC4100 TorA-mCherry Tat export, fluorescence;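 active = mean replicate inhibition at least 50% and at least half of replicates individually reaching 50%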;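 note: exported cargo escapes ClpAP degradation while cytoplasmic cargo is degraded and loses fluorescence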
AddAB confirm – growth loss of T4-infected E. coli expressing H. pylori AddAB, confirmed | shares compounds with AddAB inh | E. coli V3065 expressing H. pylori AddAB, T4 phage, OD; T4 phage with gene 2 nonsense mutations | inhibition, % at 11.9 µM | hit rate 64% among 880 | AID 488942;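 active = mean inhibition above a set limit taken from the earlier primary screen, cut at about 13% in these data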;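 note: higher means less bacterial growth since AddAB block lets phage replicate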
RecBCD counter – AddAB counter-screen: growth loss of RecBCD+ E. coli infected with mutant T4 phage | shares compounds with AddAB inh | inhibition, % at 11.9 µM | E. coli V66 + mutant T4 phage, OD growth | hit rate 73% among 880 | AID 488955;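 active = mean inhibition above the mean of solvent-only control wells plus 3 SD, cut at about 4% in these data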;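 note: optical density read after an 18 h incubation at 37 °C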
bact viab count – counter-screen for AddAB inhibitors: inhibitors of bacterial viability; shares compounds with AddAB inh; absorbance (AddAB counterscreen); inhibition, % at 11.9 µM; hit rate 35% among 880; AID 488956; in the data active = inhibition above about 25%
Large screens that a line does not name were inactive (follow-up assays come after a bar, where shown).

Cc1cc(C(=O)NN=Cc2c(C)nn(-c3ccccc3)c2C)c(C)o1	none (no result: E coli growth-2, phage Ecoli inh, AddAB inh, Tat transport)
CCC(C)CCN1C(Nc2ccccc2)=NCC1Cc1ccccc1 (stereo not drawn)	none (no result: E coli growth-2, phage Ecoli inh, AddAB inh, Tat transport)
O=C(NN=Cc1cccc2cccnc12)c1ccccc1O	none (no result: E coli growth-2, phage Ecoli inh, AddAB inh, Tat transport)
O=c1c(O)c(-c2ccc(O)c(O)c2)oc2cc(O)cc(O)c12	AddAB inh 13.3 | AddAB confirm inactive | RecBCD counter inactive | bact viab count inactive
CCOCCCn1c(SC(C(=O)Nc2cc(C)ccc2C)c2ccccc2)nnc1-c1ccc(Cl)cc1 (stereo not drawn)	E coli growth-2 67.9, AddAB inh 32.7 | AddAB confirm inactive | RecBCD counter inactive | bact viab count inactive
COc1cc(/C=C/C(O)=C/C(=O)/C=C/c2ccc(O)cc2)ccc1O	E coli growth-2 10 (no result: E coli growth-1)
O=C(Nc1ccc([N+](=O)[O-])cc1)Nc1ccc(OC(F)F)c(Cl)c1	E coli growth-1 0.288, E coli growth-2 14.7, phage Ecoli inh 12.9, AddAB inh 14.9 | AddAB confirm 15.2 | RecBCD counter 17.0 | bact viab count inactive
Cc1c(OC(C)C(=O)NCC(O)c2ccccc2)ccc2c3c(c(=O)oc12)CCC3 (stereo not drawn)	E coli growth-2 28.2, AddAB inh 33.9 | AddAB confirm inactive | RecBCD counter inactive | bact viab count inactive
CCN1CCN(C2=C(NS(=O)(=O)c3ccc(Br)cc3)C(=O)c3ccccc3C2=O)CC1	E coli growth-2 10.9, AddAB inh 14.0 | AddAB confirm inactive | RecBCD counter inactive | bact viab count inactive
CSc1n[nH]c(N=Cc2oc(O)c3ccccc23)n1	none (no result: E coli growth-2, phage Ecoli inh, AddAB inh, Tat transport)
O=C(O)c1ccc(N/N=C/C=C/c2ccc([N+](=O)[O-])o2)cc1	AddAB inh 14.0 (no result: E coli growth-1) | AddAB confirm 30.9 | RecBCD counter inactive | bact viab count inactive
CCn1cc(C(=O)Nc2ccccc2)c(=O)c2ccc(C)nc21	none (no result: phage Ecoli inh, Tat transport)
COc1ccc(Cl)cc1C(=O)CSc1nc(N)cc(N)n1	E coli growth-2 97.3, AddAB inh 98.4 | AddAB confirm inactive | RecBCD counter inactive | bact viab count inactive
CC[n+]1c(C)sc2c3ccsc3ccc21	none
Oc1c(Cl)cc(Cl)cc1Sc1cc(Cl)cc(Cl)c1O	E coli growth-2 16.0, AddAB inh 15.2 (no result: E coli growth-1, phage Ecoli inh, Tat transport) | AddAB confirm inactive | RecBCD counter 15.2 | bact viab count inactive
NCCCCCC(=O)NN=Cc1coc2ccccc2c1=O	none (no result: E coli growth-2, phage Ecoli inh, AddAB inh, Tat transport)
O=c1[nH]c(/C(=N\O)c2ccccc2)no1	E coli growth-2 18, AddAB inh 16 (no result: E coli growth-1) | AddAB confirm 25 | RecBCD counter 4.3 | bact viab count inactive
OCCN1CCN(CC(O)COc2ccc(C34CC5CC(CC(C5)C3)C4)cc2)CC1 (stereo not drawn)	none (no result: E coli growth-1)
O=C(NCCCNCCCNC(=O)c1ccc(/C=N/O)nc1)c1ccc(/C=N/O)nc1	E coli growth-2 12, AddAB inh 19 (no result: E coli growth-1) | AddAB confirm inactive | RecBCD counter inactive | bact viab count inactive
O=C(Oc1c(Cl)cc(Cl)c2cccnc12)c1cccc([N+](=O)[O-])c1	E coli growth-1 0.071, E coli growth-2 28, AddAB inh 30 (no result: phage Ecoli inh) | AddAB confirm 62 | RecBCD counter 59 | bact viab count 58
O=C(N/N=C/C=C/c1ccccc1)NC1CCCCC1	E coli growth-2 17.7, AddAB inh 36.6 (no result: E coli growth-1) | AddAB confirm inactive | RecBCD counter inactive | bact viab count inactive
CCOc1ccc(NC(=O)C2CCCN(S(=O)(=O)c3cnc[nH]3)C2)cc1 (stereo not drawn)	none (no result: phage Ecoli inh)
CCOC(=O)C1C2COc3cc(OC)ccc3C2N2C(=O)N(c3ccc(F)cc3)C(=O)[C@@]12C (stereo partly drawn)	none (no result: E coli growth-2, phage Ecoli inh, AddAB inh, Tat transport)
COc1ccc(C(=O)NNC(=O)c2ccc3ccccc3c2O)cc1	none
Cc1ccc2nc(/C(C#N)=C\c3ccc([N+](=O)[O-])o3)[nH]c2c1	E coli growth-2 10, AddAB inh 43 | AddAB confirm 67 | RecBCD counter 5.2 | bact viab count inactive
CN(C)N=Nc1ccc(S(=O)(=O)N=C(O)c2ccccc2)cc1	none (no result: E coli growth-2, phage Ecoli inh, AddAB inh, Tat transport)
O=C(CSCc1cccc(Cl)c1)NN=Cc1ccc(OCC(=O)N2CCCCC2)cc1	none (no result: E coli growth-2, phage Ecoli inh, AddAB inh, Tat transport)
CCOC(=O)/C=C/C(=O)OCC(=O)Nc1cccc(Cl)c1Cl	E coli growth-2 76.0, AddAB inh 97.0 | AddAB confirm inactive | RecBCD counter inactive | bact viab count inactive
CC(=O)c1c(C)n([O-])c2ccc(C)cc2[n+]1=O	E coli growth-1 0.43, E coli growth-2 24.1, AddAB inh 23.2 | AddAB confirm 68.3 | RecBCD counter 8.3 | bact viab count 53.2
CCCCCOCC1CC(CC(C)=NNC(N)=O)(C(=O)OCC)C(=O)O1 (stereo not drawn)	none (no result: E coli growth-2, phage Ecoli inh, AddAB inh, Tat transport)
CC(C)C(CCNC1CCN(C)CC1)c1ccc(Cl)cc1 (stereo not drawn)	none
Cc1nn(-c2ccccc2)c(Cl)c1C=NNC(=O)OC(C)(C)C	none (no result: E coli growth-2, phage Ecoli inh, AddAB inh, Tat transport)
CC(C)C[C@@H]1CN=C(N)N1C[C@@H]1CCCN1C[C@H](C)N1C[C@@H](Cc2ccccc2)N(CCCC2CCCC2)C1=N	none (no result: E coli growth-1)
CC(C)CCCN1C(Nc2ccccc2)=NCC1CC(C)C (stereo not drawn)	none (no result: E coli growth-2, phage Ecoli inh, AddAB inh, Tat transport)
CCOC(=O)C1=C(C)NC2=C(C(=O)c3ccccc32)C1c1ccc([N+](=O)[O-])o1 (stereo not drawn)	E coli growth-2 12, AddAB inh 26 | AddAB confirm 32 | RecBCD counter inactive | bact viab count inactive
CN(C)C(=O)C[n+]1ccc(/C=N/O)cc1	none (no result: E coli growth-1)
CCOc1ccc(N2CC(C(=O)NCCN3C(=O)S/C(=C\c4ccc(OC)cc4)C3=O)CC2=O)cc1 (stereo not drawn)	none
Cc1ccc(C=NOC(=O)c2nn(C)cc2Cl)cc1	none (no result: E coli growth-2, phage Ecoli inh, AddAB inh, Tat transport)
CC1CCCN(Cc2nc3c(c(=O)n(C)c(=O)n3C)n2Cc2c(F)cccc2Cl)C1 (stereo not drawn)	E coli growth-2 16, AddAB inh 99 | AddAB confirm inactive | RecBCD counter inactive | bact viab count inactive
O=C(/C=C/c1ccc(F)cc1)NC(=S)NNC(=O)c1cnccn1	none
O=C1N/C(=N/N=Cc2ccccc2O)SC1Cc1ccc(F)cc1 (stereo not drawn)	none (no result: E coli growth-2, phage Ecoli inh, AddAB inh, Tat transport)
O=C(NN=Cc1ccc(Cl)cc1Cl)Nc1ccccc1	none (no result: E coli growth-2, phage Ecoli inh, AddAB inh, Tat transport)
Cc1ccc2c(c1)S/C(=C\c1cccc[n+]1C)N2CCO	none
CCn1cc(C(=O)O)c(=O)c2cnc(N3CCN(C(=S)NC(=O)c4ccccc4)CC3)nc21	E coli growth-1 0.41
COc1ccc2nc(C)cc(NN=Cc3ccccc3)c2c1	E coli growth-1 0.44 (no result: E coli growth-2, phage Ecoli inh, AddAB inh, Tat transport)
CC(=O)Oc1cc(O)c2c(=O)c(OC(C)=O)c(-c3ccc(OC(C)=O)c(OC(C)=O)c3)oc2c1	AddAB inh 16.1 (no result: phage Ecoli inh) | AddAB confirm 14.1 | RecBCD counter 4.2 | bact viab count inactive
Cc1ccc(OCc2cc(C(=O)NCc3cn4ccccc4n3)no2)cc1C	none
Cc1cc(C(=O)NNC(=O)CCCOc2ccccc2)c(C)o1	none
Cc1ccc(NC(=O)COC(=O)C2CCN(c3ccc(C(F)(F)F)cn3)CC2)cc1C	E coli growth-2 52.5, AddAB inh 96.1 | AddAB confirm inactive | RecBCD counter inactive | bact viab count inactive
O=[N+]([O-])c1ccc(NC(c2ccccc2)c2ccc3cccnc3c2O)cc1 (stereo not drawn)	none (no result: E coli growth-2, AddAB inh)
CCn1cc(C(=O)OCC(=O)N(C)Cc2ccccc2)c(=O)c2ccc(C)nc21	E coli growth-2 95.5, AddAB inh 98.0 (no result: E coli growth-1) | AddAB confirm inactive | RecBCD counter inactive | bact viab count inactive

Compound activity as filed in PubChem.
